# Screening data from PubChem.
# An excerpt weighted towards active compounds, which were near 3.7% of everything screened.
# BoNT F protease: blocks Botulinum neurotoxin F light chain protease; Multiplex microsphere protease cleavage assay, flow cytometry; inhibition, % at 10 µM; hit rate 0.22% among 360,000; AID 588497; in the data active = inhibition above about 35%, passing the limit was not always enough; inconclusive = no clear call, values can overlap the other calls; note: plate controls were buffer without enzyme for full effect and enzyme alone for no effect
# Autofluor counter: flagged as autofluorescent in microsphere protease counterscreen. fluorescence intensity (no concentration beside the values). hit rate 3.1% among 360,000. compound autofluorescence counterscreen, microsphere flow cytometry; stronger effect = higher value; in the data active = fluorescence intensity above about 16000; inconclusive = no clear call, values can overlap the other calls
# MazEF act: MazEF (E. coli) toxin RNase activation; FAM/BHQ RNA-DNA oligo cleavage fluorescence, 5 h; activation, % at 20 µM; P0AE70; hit rate 0.32% among 350,000; in the data active = activation above about 50%
# Target sequence (P0AE70 whole entry, looked up): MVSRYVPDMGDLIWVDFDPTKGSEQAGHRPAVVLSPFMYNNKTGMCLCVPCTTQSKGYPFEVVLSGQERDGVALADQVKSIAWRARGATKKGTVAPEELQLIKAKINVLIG
# BoNT A protease: inhibitors of Botulinum neurotoxin A light chain protease | multiplex microsphere protease substrate cleavage, flow cytometry | inhibition, % at 10 µM | hit rate 0.17% among 360,000; note: plate controls were buffer without enzyme for full effect and enzyme alone for no effect
# Anthrax LF inh2: anthrax lethal factor protease inhibition; P15917; inhibition, % at 10 µM; multiplex microsphere protease cleavage assay, LF; hit rate 0.12% among 360,000; note: plate controls were buffer without enzyme for full effect and enzyme alone for no effect
# * marks the source's active call; other numbers are inactive results; ? = inconclusive; · = no result shown; ! = not active in a repeat. Cut-off read from the data, not from the text of the source, unless noted: active = inhibition above about 30%; inconclusive = no clear call, values can overlap the other calls; inactive = below that.
SMILES,BoNT F protease,Autofluor counter,MazEF act,BoNT A protease,Anthrax LF inh2
Cc1cccc(-n2c(/C=C/c3ccc([N+](=O)[O-])o3)nc3ccccc3c2=O)c1,4.7,10243,90.3*,16.3,11.2
O=C(O)CCN1C(=O)c2ccc(NC(=O)CCc3ccccc3)cc2C1=O,-5.5,3488,7.6,1.5,0.3
Cc1ccc(SCc2nc3ccccc3[nH]2)cc1,2.8,20672*,4.4,4.2,2.6
Cn1cccc1C(=O)OCC(=O)c1cc2ccccc2o1,-3.3,20874*,10.6,?,-5.2
CCN(CCNc1ccc([N+](=O)[O-])c2cccnc12)S(=O)(=O)c1ccccc1,4.1,10277,138.3*,3.6,1.2
O=c1c2ccccc2oc2nc(-c3ccco3)n(-c3ccccc3)c(=O)c12,4.0,1938,-2.9,1.2,0.5
Cc1ccc(N=CC2=C(O)CC(c3ccco3)CC2=O)cc1 (configuration not stated),17.5,17259*,3.8,10.2,-0.6
CCOC(=O)c1c(-c2cccs2)csc1NC(=O)CN(CC)CC,-0.6,22950*,-8.4,-1.5,-6.4
CCn1c(/C=C/c2c(C)[nH]c3ccccc23)nc2ccccc2c1=O,-7.4,11331,105.5*,-0.4,0.9
CCNC(=O)C1(C)CCCN(C(=O)c2ccnc(Cl)c2)C1 (configuration not stated),0.4,3535,·,-0.3,-4.9
CCCCNC(=O)CNC(=O)c1cccs1,-6.8,11602,-7.2,-1.0,-3.4
CCC(C)c1ccc(S(=O)(=O)N2CCN3CCCC3C2)cc1 (configuration not stated),-65.6,5254,-1.0,2.9,-2.7
CC(C)(C)OC(=O)NCCc1onc(-c2cccc([N+](=O)[O-])c2)c1C(=O)O,-4.7,3845,4.9,-0.1,10.0
COc1ccc2nc(N3C(=O)C(O)=C(C(=O)c4ccco4)C3c3ccc(C)o3)sc2c1 (configuration not stated),-0.8,4769,8.2,1.1,-2.2
Cc1cc2nc(-c3cccc(Cl)c3)c(Cc3ccccc3)n2c(C)c1Br,-6.5,6508,·,1.0,-1.1
CC1(C)CC(=O)C=C(NNC(=O)c2ccccc2O)C1,-1.4,16377*,-13.0,-1.0,-3.9
CCOC(=O)[C@H]1[C@H]2COc3ccc(Br)cc3[C@H]2N2C(=O)CN(Cc3ccc(C)cc3)C(=O)[C@@]12C,3.1,3131,161.5*,-0.3,-2.9
COc1ccc(CSc2nnc(SCc3ccc([N+](=O)[O-])cc3)s2)cc1,-2.9,23671*,-8.2,0.7,0.5
O=C(CC1OC(=O)c2ccccc21)Nc1cc(Cl)ccc1N1CCOCC1 (configuration not stated),·,·,-5.0,·,·
CC(C)CCCC(C)NC(=O)c1cc(S(=O)(=O)N2CCCCC2)ccc1N1CCOCC1 (configuration not stated),-7.1,8736,-11.1,0.8,6.9
COc1cccc(-c2noc(C3CCCN(C(=O)Cc4ccccc4)C3)n2)c1 (configuration not stated),0.2,20892*,-1.8,-0.5,-0.2
C/C(=N\Nc1cc(Cl)nc(C)n1)c1ccc(Cl)c(Cl)c1,-12.5,10720,2.8,-1.0,-3.2
CC(=O)OCc1c(C(F)(F)F)nn(C)c1Sc1ccccc1,1.4,19824*,-1.2,1.1,-2.1
CCCCCCN1C[C@H](n2cc(C3CC3)nn2)[C@@H](O)C[C@@H]1c1ccccc1,-3.3,3469,-19.2,-0.1,-3.5
CCOC(=O)C1CCCN(Cc2cc(Br)c(OC)cc2OC)C1 (configuration not stated),-0.3,22833*,-0.2,-0.1,-1.4
SMILES,BoNT F protease,Autofluor counter,MazEF act,BoNT A protease,Anthrax LF inh2
Cc1ccc(S(=O)(=O)N(C)c2nc3ccccc3[nH]c2=S)cc1,1.6,5879,-9.9,0.9,2.1
O=C(NCCCN1CCOCC1)c1cc(C(=O)C2CCCCC2)c[nH]1,6.3,4222,-18.2,-0.9,-4.5
FC(F)(F)c1cnc(N2CCC(=NOCc3ccc(Cl)cc3)CC2)c(Cl)c1,6.6,15078,-15.4,4.0,-0.5
O=c1nc(N(c2ccccc2)c2ccccc2)[nH]c(=O)[nH]1,-3.2,20223*,7.1,?,-0.8
Cc1ccc(NC(=O)CN(C)C(=O)c2cccc(-n3cccc3)c2)cc1,2.3,6261,-2.0,2.9,5.1
Oc1ccc(Nc2nc(-c3ccc(O)cc3)cs2)cc1,-12.7,11073,78.3*,-0.4,-12.6
O=C(O)CCN1C(=O)C(=C2CCCCCC2)SC1=S,-2.3,3069,4.2,0.5,-3.4
CCOC(=O)C(C)(C)Sc1ncnc2nc[nH]c12,2.7,23381*,3.0,?,-0.6
O=c1/c(=C/c2cccc3ccccc23)sc2ncnn12,4.2,4260,6.4,0.4,6.9
CN1CCN(Cc2c(C#N)c3ccccc3n2C)CC1,0.5,19926*,0.6,?,-1.3
Brc1ccc(CSc2nnc(-c3cnccn3)n2Cc2ccco2)cc1,-0.2,11396,-0.9,-0.4,-2.5
NC(=O)CC1(c2ccccc2)CCCCC1,-1.8,3588,4.2,-0.4,3.0
ClCCn1c(CCl)nc2ccc(Cl)cc21,-2.3,3754,10.4,-0.2,-2.8
CC(C)C(OC(=O)c1nsc(Cl)c1Cl)C(=O)NC1CCCCC1 (configuration not stated),7.6,5895,2.3,2.5,0.9
CC1=NC(C)(C)CC2CCC(O)C12 (configuration not stated),-11.1,3552,5.0,-0.3,0.5
Cc1cc(N/C(=N\S(=O)(=O)c2ccc(F)cc2F)c2ccccc2)no1,-7.4,17822*,5.2,-5.6,-4.3
CCOc1ccc(C(=O)/C=C/c2cn(CN3CCN(C)CC3)c3ccccc23)cc1,-12.6,12343,-5.9,0.7,-0.5
O=C(NCc1ccccc1)c1cc(S(=O)(=O)N2CCOCC2)ccc1F,5.5,3894,50.5*,0.7,-2.4
N#CCCN(C(=O)Nc1ccccc1)C1CCCCC1,-2.9,3767,7.8,-0.1,-10.7
COc1ccc(CC(=O)NCc2cccs2)cc1OC,-15.0,4662,-3.0,0.5,-0.9
COc1ccc(Cn2c(C)nc3c(c(=O)c4ccccc4n3C)c2=O)cc1,?,4864,5.2,?,-4.4
CCCCN1C(=O)C(CC(=O)NCc2cccc3ccccc23)CC(C(=O)N2CCOCC2)=C1C (configuration not stated),-7.2,3182,3.8,-0.6,3.7
Cc1cccc(NC(=O)CSc2nnc(-c3cnccn3)n2Cc2ccco2)c1,-3.3,23296*,2.3,?,1.3
CSc1ccc(CN2CCC2(C)C(=O)NC2CCc3ccccc32)cc1 (configuration not stated),-2.0,3938,·,-0.5,0.6
Cc1sc2nc(C3CC3)nc(SCC(=O)N3CCc4ccccc4C3)c2c1C,-2.1,23515*,-0.9,?,0.8
S=C(NCCc1ccccc1)N1Cc2cc(N3CCCCC3)ccc2-n2nncc2C1,70.4*,32547*,·,-20.1,-6.6
COc1cc(/C=C2/C(=O)N(C)C(=S)N2C)ccc1OCc1cccc(F)c1,16.2,4116,65.7*,2.2,-1.1
